BoNT-F LC inh: inhibitors of Botulinum neurotoxin F light chain protease; Multiplex microsphere protease cleavage assay, flow cytometry; inhibition, % at 10 µM; actives 0.22% (n = 360,000); in the data active = inhibition above about 35%, passing the limit was not always enough
Anthrax LF inh2: anthrax lethal factor protease inhibition; P15917; multiplex microsphere protease cleavage assay, LF; inhibition, % at 10 µM; actives 0.12% (n = 360,000); in the data active = inhibition above about 30%
Target sequence (P15917 whole entry, looked up): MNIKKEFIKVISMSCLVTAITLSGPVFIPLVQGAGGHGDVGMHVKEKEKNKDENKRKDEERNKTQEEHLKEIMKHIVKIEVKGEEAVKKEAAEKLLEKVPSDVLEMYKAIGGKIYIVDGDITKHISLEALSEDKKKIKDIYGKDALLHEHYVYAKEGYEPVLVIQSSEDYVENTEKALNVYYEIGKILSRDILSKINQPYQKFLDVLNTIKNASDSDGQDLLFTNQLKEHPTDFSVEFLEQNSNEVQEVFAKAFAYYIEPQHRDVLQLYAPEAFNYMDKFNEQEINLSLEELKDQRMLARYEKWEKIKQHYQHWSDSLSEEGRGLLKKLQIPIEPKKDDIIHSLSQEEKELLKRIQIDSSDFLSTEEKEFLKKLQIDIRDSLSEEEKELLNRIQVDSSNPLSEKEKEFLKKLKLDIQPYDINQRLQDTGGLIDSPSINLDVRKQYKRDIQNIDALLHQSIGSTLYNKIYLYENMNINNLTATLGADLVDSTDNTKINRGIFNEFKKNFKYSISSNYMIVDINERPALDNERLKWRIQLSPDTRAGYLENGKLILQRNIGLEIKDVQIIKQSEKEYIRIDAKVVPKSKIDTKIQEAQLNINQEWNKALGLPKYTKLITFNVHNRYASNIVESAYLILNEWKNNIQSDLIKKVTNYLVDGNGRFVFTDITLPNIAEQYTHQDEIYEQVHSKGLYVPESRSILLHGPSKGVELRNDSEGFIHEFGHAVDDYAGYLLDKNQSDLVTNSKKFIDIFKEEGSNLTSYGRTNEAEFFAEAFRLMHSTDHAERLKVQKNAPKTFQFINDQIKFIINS
CCHF vOTU inh-1: blocks the CCHF virus ovarian tumor domain protease; AID 651958; inhibition, % at 11.5 µM; CCHFV vOTU protease, Pep-AMC fluorescence; actives 0.55% (n = 370,000)
BoNT-A LC inh2: BoNT A light chain protease inhibition | actives 0.17% (n = 360,000) | multiplex microsphere protease substrate cleavage, flow cytometry | inhibition, % at 10 µM; in the data active = inhibition above about 30%
Bead autofluor: counter-screen for toxin protease inhibitors: compound fluorescence. actives 3.1% (n = 360,000). compound autofluorescence counterscreen, microsphere flow cytometry; hits give high values. fluorescence intensity (concentration not given with the values). AID 624483; in the data active = fluorescence intensity above about 16000
SARS 3CLpro inh-1: SARS-CoV 3CLpro protease inhibition. recombinant SARS-CoV 3CLpro, quenched FRET peptide cleavage. inhibition, % at 6 µM. actives 0.14% (n = 290,000); in the data active = inhibition above about 12%
SARS 3CLpro inh-2: SARS 3CLpro inhibition, confirmation assay; shares compounds with SARS 3CLpro inh-1; QFRET protease activity assay; inhibition, % at 6 µM; actives 36% (n = 380); AID 1879; in the data active = inhibition above about 13%
BoNTA LC inh 1: BoNT/A light chain protease inhibition | actives 3% (n = 720) | multiplex microsphere protease assay, flow cytometry | AID 602139 | shares compounds with BoNT-F LC inh | inhibition, % at 10 µM; in the data active = inhibition above about 32%
BoNT-F LC CP1: inhibitors of Botulinum neurotoxin F light chain protease; shares compounds with BoNT-F LC inh; multiplex microsphere protease cleavage assay, flow cytometry; inhibition, % at 10 µM; 720 tested, under 10 active; AID 602140; call rule not given here
LF protease CP1: blocks anthrax lethal factor protease. shares compounds with BoNT-F LC inh. multiplex microsphere protease cleavage assay, LF. inhibition, % at 10 µM. 720 tested, under 10 active. AID 602142; call rule not given here
CCHF vOTU inh-2: CCHFV vOTU protease inhibition, confirmation; actives 17% (n = 1,900); inhibition, % at 11.5 µM; Recombinant CCHFV vOTU, Pep-AMC fluorescence; shares compounds with CCHF vOTU inh-1
Numbers stand for hits; i = inactive; nt = no result shown. Rows were chosen to be rich in hits. Some 3.9% of all compounds tested hit in one or more screens of this group. Cut-off read from the data, not from the text of the source, unless noted: active = inhibition above about 30%; inactive = the rest.

SMILES	BoNT-F LC inh	Anthrax LF inh2	CCHF vOTU inh-1	BoNT-A LC inh2	Bead autofluor	SARS 3CLpro inh-1	SARS 3CLpro inh-2	others
O=C(C1CC1)C1(C(=O)N2CCOCC2)CC(c2ccccn2)=NO1 (centres undefined)	nt	nt	i	nt	nt	nt	nt
Cc1cc(C)c(C)c(S(=O)(=O)N2CCN(C(=O)c3cc(=O)[nH]c4ccccc34)CC2)c1C	i	i	i	i	20107	55.1	53.2
Cc1cc(C(=O)c2ccccc2)c(NC(=O)CCl)s1	i	i	32	i	i	76	81	CCHF vOTU inh-2=i
CCOC(=O)/C(C#N)=C/c1ccc(N2CCN(C)CC2)cc1	i	i	i	i	i	i	nt
CCNc1ccc(S(=O)(=O)N(C)C)cc1NCC(=O)Nc1ccccc1Br	41	i	i	i	i	i	nt	BoNTA LC inh 1=i;BoNT-F LC CP1=i;LF protease CP1=i
Cc1cc2cc(CNC(=O)CCC(=O)O)ccc2n1C	i	i	i	i	i	i	nt	BoNTA LC inh 1=i;BoNT-F LC CP1=i;LF protease CP1=i
COC(=O)C(C)N(C(=O)c1ccc(C(=O)c2ccccc2)cc1)c1c(C)cccc1C (centres undefined)	i	i	i	i	i	i	nt
Cc1ccc(S(=O)(=O)/N=C2\C=C(Nc3cccc(C(=O)O)c3)C(=O)c3ccccc32)cc1	i	i	105	i	i	14	i	CCHF vOTU inh-2=99
CCN(CC)CC(=O)Nc1sc(C)cc1C(=O)c1ccccc1	i	i	i	i	i	i	nt
CC(=O)c1cc(-c2ccccc2)[nH]c1N1CCOCC1	i	i	i	i	i	45.6	i
CCCCCn1cc(CCC(=O)Nc2ccc(N(C)c3ccccn3)cc2)c2ccccc21	nt	nt	i	nt	nt	nt	nt
COc1ccc(S[C@]2(C(=O)NC(C)C)CC(=O)N[C@@H]2c2ccc(OC)cc2)cc1	nt	nt	i	nt	nt	nt	nt
CCCCOc1ccc(Nc2cc(Cl)ccc2C(=O)O)cn1	i	i	37	i	i	i	i	CCHF vOTU inh-2=i
CCN(CC)c1ccc(/C=N/NC(=O)c2nnn(-c3nonc3N)c2C(C)C)c(O)c1	i	i	31	i	i	14	i	CCHF vOTU inh-2=i
NS(=O)(=O)c1ccc(Nc2ccc([N+](=O)[O-])c3nonc23)cc1	i	i	31	i	i	15	i	CCHF vOTU inh-2=i
COC(=O)C1=C(C)N(C)C(C)=C(C(=O)OC)C1c1ccccc1C	i	i	i	i	i	i	nt
CCc1c(Cc2ccccc2)ncn1CCc1ccccc1OC	nt	nt	i	nt	nt	nt	nt
CCc1cc2c(=O)c(-c3nc4ccccc4n3C)c(C)oc2cc1OC(C)=O	i	i	i	i	i	i	nt
COC1C(OC(=O)c2ccc(C)[nH]2)C(O)C(Oc2ccc3c(O)c(NC(=O)c4ccc(O)c(CC=C(C)C)c4)c(=O)oc3c2Cl)OC1(C)C (centres undefined)	i	i	38	i	i	13	i	CCHF vOTU inh-2=i
COCCCNC(=O)C[C@H]1C[C@@]2(C(=O)OC)C(=C[C@H](C(C)C)O[C@@H]2C2CC2)N(CCC2=CCCCC2)C1=O	nt	nt	i	nt	nt	nt	nt
CC(=O)Nc1cc2c(cc1C(=O)C(C)C)OCCO2	i	i	i	i	i	i	nt
Cc1ccc2c(c1)c1c(n2CC(O)CN2CCCCCC2)CCCC1 (centres undefined)	i	i	35	i	i	20	i	CCHF vOTU inh-2=i
CCc1ccc2[nH]c(=O)c(CN(Cc3ccco3)S(=O)(=O)c3ccc4c(c3)OCCO4)cc2c1	i	i	i	i	i	i	nt
CC1=C(C(=O)OCC2CCCO2)C(c2ccccc2)C2=C(CCCC2=O)N1 (centres undefined)	i	i	i	i	i	i	nt
COc1ccc(OCCC(=O)OCC(=O)NC(=O)NC(C)C)cc1	nt	nt	i	nt	nt	i	nt
CC(C)CS(=O)(=O)C1=NSC2=NC(=O)/C(=C\c3ccc(OC(=O)c4ccco4)cc3)C(=N)N21	i	i	i	i	i	13.2	i
Cc1ccc(C(=O)CSc2nnc(CNc3ccc(C)cc3C)n2Cc2ccco2)cc1	i	i	i	i	i	12.7	i
Fc1ccc(Nc2nnc(C(F)(F)F)s2)cc1Cl	nt	nt	i	nt	nt	i	nt
O=C(NC1CCCCN(Cc2cccc(Cl)c2)C1=O)c1ccc(Cl)cc1Cl (centres undefined)	nt	nt	i	nt	nt	nt	nt
